Records with an inconclusive call do not appear. Activity calls are given as the source filed them. Unless noted, calls come from the whole dose curve; as a rule, active = well fitted curve in the direction sought with a large enough effect; inconclusive = small, poorly fitted or top-dose-only effect, or another doubt; inactive = no such curve, though single readings can be large; an effect the other way counts as inactive or inconclusive.
Columns and labels:
[1] = qHTS Assay for Lipid Storage Modulators (AID 1519; calls by dose curve; note: potency is the fitted concentration of half-maximal effect; for activity change, negative = inhibition: % is set by controls: 0 for no effect and ±100 for the full control effect); details: Drosophila S3 cells, BODIPY lipid droplet/cell ratio, laser cytometry, cells loaded with oleic acid; for activity change, negative = inhibition: at 57.5 µM (top of the series)
Method in brief: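 Cells seeded at 5,000 per well were treated with compounds over a concentration series and loaded with oleic acid (400 uM, as added). Lipid droplet fluorescence (488 nm excitation, 500-530 nm channel) was read by laser-scanning cytometry and normalized to 20 uM Triacsin C.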

[2] = target: ATP-dependent 6-phosphofructokinase (Trypanosoma brucei brucei) (UniProt O15648); assay: qHTS Assay to Find Inhibitors of T. brucei phosphofructokinase: hit validation (AID 492961);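 note: luminescence reports ADP formed as PFK phosphorylates fructose-6-phosphate with ATP; % is set by controls: 0 for no effect and ±100 for the full control effect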; details: T. brucei PFK, ADP-Glo luminescence; series mostly up to 24.3 µM
ATP-dependent 6-phosphofructokinase (Trypanosoma brucei brucei), sequence (O15648 whole entry, looked up): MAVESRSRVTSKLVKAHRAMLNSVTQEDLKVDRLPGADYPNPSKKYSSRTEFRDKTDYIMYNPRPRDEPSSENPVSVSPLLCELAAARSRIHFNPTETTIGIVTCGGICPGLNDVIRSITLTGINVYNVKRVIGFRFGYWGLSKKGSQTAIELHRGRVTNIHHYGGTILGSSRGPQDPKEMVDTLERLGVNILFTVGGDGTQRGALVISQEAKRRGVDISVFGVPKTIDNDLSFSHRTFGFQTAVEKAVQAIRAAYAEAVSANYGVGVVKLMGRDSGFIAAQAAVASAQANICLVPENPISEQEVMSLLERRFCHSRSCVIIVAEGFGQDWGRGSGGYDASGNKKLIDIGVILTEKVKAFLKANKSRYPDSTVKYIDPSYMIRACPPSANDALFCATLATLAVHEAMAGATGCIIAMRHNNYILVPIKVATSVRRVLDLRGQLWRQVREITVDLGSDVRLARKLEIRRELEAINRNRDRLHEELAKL
Method in brief: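 Inhibition of parasite PFK is measured as reduced ADP formation, quantified via luciferase after ATP depletion. Assay used 0.1 mM ATP, 0.5 mM F6P, 1.25 nM enzyme, 45 min incubation.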

[3] = target: Ubiquitin carboxyl-terminal hydrolase 1 (Homo sapiens) (UniProt O94782); assay: Inhibitors of USP1/UAF1: Pilot qHTS (AID 504865); details: purified USP1/UAF1, Ub-rhodamine cleavage fluorescence; series mostly up to 114 µM;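 note: rhodamine fluorescence freed from ubiquitin-rhodamine substrate followed over time; top concentration of the series differs between compounds; % is set by controls: 0 for no effect and ±100 for the full control effect; nearly all actives have a fitted effect of over 35% in size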
Ubiquitin carboxyl-terminal hydrolase 1 (Homo sapiens), sequence (O94782 whole entry, looked up): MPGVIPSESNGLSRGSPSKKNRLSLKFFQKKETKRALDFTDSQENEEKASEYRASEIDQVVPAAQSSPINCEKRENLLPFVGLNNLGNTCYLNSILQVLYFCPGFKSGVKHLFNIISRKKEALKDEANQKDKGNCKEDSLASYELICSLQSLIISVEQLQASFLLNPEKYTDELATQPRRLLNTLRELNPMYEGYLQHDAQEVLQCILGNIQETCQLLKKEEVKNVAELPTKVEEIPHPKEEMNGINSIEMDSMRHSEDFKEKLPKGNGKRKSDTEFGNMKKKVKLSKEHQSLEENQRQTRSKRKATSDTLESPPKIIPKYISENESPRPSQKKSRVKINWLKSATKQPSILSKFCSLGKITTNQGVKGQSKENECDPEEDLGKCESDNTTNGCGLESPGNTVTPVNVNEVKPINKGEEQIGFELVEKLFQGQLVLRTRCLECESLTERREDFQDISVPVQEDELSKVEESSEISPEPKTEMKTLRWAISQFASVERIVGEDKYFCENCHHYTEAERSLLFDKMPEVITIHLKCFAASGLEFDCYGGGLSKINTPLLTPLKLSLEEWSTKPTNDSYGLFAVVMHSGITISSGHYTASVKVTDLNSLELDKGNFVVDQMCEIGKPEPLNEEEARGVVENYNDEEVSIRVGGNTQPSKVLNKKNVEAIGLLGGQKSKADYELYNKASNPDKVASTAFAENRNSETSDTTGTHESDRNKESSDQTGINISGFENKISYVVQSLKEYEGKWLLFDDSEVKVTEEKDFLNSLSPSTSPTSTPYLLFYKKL
Method in brief: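 USP1/UAF1 complex (1nM) preincubated with compound 15 min at room temperature, then Ub-Rho substrate (150nM final) added. Fluorescence read kinetically at 480/540 nm, 6 reads every 60 seconds. Buffer: 50mM HEPES pH 7.8, 0.5mM EDTA, 0.1 mg/ml BSA, 1mM TCEP, 0.01% Tween-20.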

[4] = target: Luciferin 4-monooxygenase (Photinus pyralis) (UniProt P08659); assay: Biochemical firefly luciferase enzyme assay for NPC (AID 624030);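 note: purified P. pyralis luciferase at 10 nM with luciferin and ATP substrate; 0% = DMSO and -100% = full luciferase inhibition by PTC124 control; nearly all actives have a fitted effect of over 70% in size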; details: purified P. pyralis luciferase, luminescence, 5 min; series mostly up to 24.9 µM
Luciferin 4-monooxygenase (Photinus pyralis), sequence (P08659 whole entry, looked up): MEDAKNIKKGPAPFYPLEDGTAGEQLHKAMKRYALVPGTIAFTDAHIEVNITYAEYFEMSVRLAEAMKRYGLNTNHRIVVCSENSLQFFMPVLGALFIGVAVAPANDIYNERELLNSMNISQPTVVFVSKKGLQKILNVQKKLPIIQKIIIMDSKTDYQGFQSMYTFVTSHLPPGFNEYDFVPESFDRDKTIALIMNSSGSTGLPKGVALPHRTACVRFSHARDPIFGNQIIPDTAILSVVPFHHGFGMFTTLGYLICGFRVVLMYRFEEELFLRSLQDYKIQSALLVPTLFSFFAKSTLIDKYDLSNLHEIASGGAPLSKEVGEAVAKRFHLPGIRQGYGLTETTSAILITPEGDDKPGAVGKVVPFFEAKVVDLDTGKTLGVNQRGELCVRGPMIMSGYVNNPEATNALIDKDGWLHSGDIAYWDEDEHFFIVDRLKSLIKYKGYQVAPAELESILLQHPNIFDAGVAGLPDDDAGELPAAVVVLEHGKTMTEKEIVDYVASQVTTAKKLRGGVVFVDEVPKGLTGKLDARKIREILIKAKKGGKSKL
Method in brief: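 Purified P. pyralis luciferase at 10 nM in 50 mM Tris Acetate (final), luminescence read within 5 minutes of enzyme addition to compounds. Activity normalised to PTC124 versus DMSO; concentration-response curves classed by r2, magnitude and activity.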

[5] = qHTS profiling for inhibitors of Plasmodium falciparum proliferation (AID 504749); note: potency is the fitted concentration of half-maximal effect;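 for activity, negative = inhibition: 0% = DMSO vehicle and full inhibition = artemisinin control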; for all read-outs here: nearly all actives have a fitted effect of over 60% in size; details: P. falciparum in erythrocytes, SYBR Green DNA, 72 h; for activity, negative = inhibition: at 28.7 µM (top of the series)
Method in brief: (§1)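 Each compound contacts P. falciparum-infected red blood cells for 72 h at 37 C; lysis buffer (Tris, EDTA, saponin, Triton X, SYBR Green I) is added and fluorescence measured next morning; values normalized to controls.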

[6] = tested on: 3D7; assay: as above; details: P. falciparum in erythrocytes, SYBR Green DNA, 72 h; series mostly up to 12.8 µM
Method in brief: as §1

[7] = tested on: AS120; assay: as above; details: P. falciparum in erythrocytes, SYBR Green DNA, 72 h; series mostly up to 12.8 µM
Method in brief: as §1

[8] = tested on: C2A; assay: as above; details: P. falciparum in erythrocytes, SYBR Green DNA, 72 h; series mostly up to 12.8 µM
Method in brief: as §1

[9] = tested on: CP185; assay: as above; details: P. falciparum in erythrocytes, SYBR Green DNA, 72 h; series mostly up to 12.8 µM
Method in brief: as §1

[10] = tested on: CP191; assay: as above; details: P. falciparum in erythrocytes, SYBR Green DNA, 72 h; series mostly up to 12.8 µM
Method in brief: as §1

[11] = tested on: CP192; assay: as above; details: P. falciparum in erythrocytes, SYBR Green DNA, 72 h; series mostly up to 12.8 µM
Method in brief: as §1

[12] = tested on: CP217; assay: as above; details: P. falciparum in erythrocytes, SYBR Green DNA, 72 h; series mostly up to 12.8 µM
Method in brief: as §1

[13] = tested on: CP238; assay: as above; details: P. falciparum in erythrocytes, SYBR Green DNA, 72 h; series mostly up to 12.8 µM
Method in brief: as §1

[14] = tested on: CP247; assay: as above; details: P. falciparum in erythrocytes, SYBR Green DNA, 72 h; series mostly up to 12.8 µM
Method in brief: as §1

[15] = tested on: CP250; assay: as above; details: P. falciparum in erythrocytes, SYBR Green DNA, 72 h; series mostly up to 12.8 µM
Method in brief: as §1

[16] = tested on: CP262; assay: as above; details: P. falciparum in erythrocytes, SYBR Green DNA, 72 h; series mostly up to 12.8 µM
Method in brief: as §1

[17] = tested on: ECU; assay: as above; details: P. falciparum in erythrocytes, SYBR Green DNA, 72 h; series mostly up to 12.8 µM
Method in brief: as §1

[18] = tested on: FAB9; assay: as above; details: P. falciparum in erythrocytes, SYBR Green DNA, 72 h; series mostly up to 12.8 µM
Method in brief: as §1

[19] = tested on: HB3; assay: as above; details: P. falciparum in erythrocytes, SYBR Green DNA, 72 h; series mostly up to 12.8 µM
Method in brief: as §1

[20] = tested on: SC27B; assay: as above; details: P. falciparum in erythrocytes, SYBR Green DNA, 72 h; series mostly up to 12.8 µM
Method in brief: as §1

[21] = measured here: cell count channel max response
[22] = measured here: lipid channel max response

CC[C@@]12CCCN3CCc4c(n(c5ccccc45)[C@](O)(C(=O)OC)C1)C32 (some centres undefined)
38.6%: max response [1, 22]
inactive: activity change, negative = inhibition [1] 6.08% | outcome [2] | Potency [3] | Potency [4] | activity, negative = inhibition ([5]; parasite line A) 4.65% | activity, negative = inhibition ([5]; parasite line B) -5.85% | Potency [6] | Potency [7] | Potency [8] | Potency [9] | Potency [10] | Potency [11] | Potency [12] | Potency [13] | Potency [14] | Potency [15] | Potency [16] | Potency [17] | Potency [18] | Potency [19] | Potency [20]
25.6%: max response [1, 21]

COc1cc(C2c3cc4c(cc3C(O[C@@H]3OC5COC(c6cccs6)OC5C(O)C3O)C3COC(=O)C23)OCO4)cc(OC)c1O (some centres undefined)
-100%: max response [1, 22]
active: Potency [1] 5010 nM | Potency ([5]; parasite line A) 1120 nM | Potency ([5]; parasite line B) 2000 nM | Potency [6] 2000 nM | Potency [7] 1000 nM | Potency [8] 2240 nM | Potency [9] 2240 nM | Potency [10] 2240 nM | Potency [11] 4260 nM | Potency [12] 2000 nM | Potency [13] 2000 nM | Potency [14] 2240 nM | Potency [15] 2000 nM | Potency [16] 8490 nM | Potency [17] 2510 nM | Potency [18] 2240 nM | Potency [19] 3160 nM | Potency [20] 3160 nM
inactive: outcome [2] | Potency [3] | Potency [4]
22.3%: max response [1, 21]

COC(=O)N/N=C/C1=C[N+](=O)c2ccccc2[N+]1=O
5.74%: max response [1, 21]
inactive: activity change, negative = inhibition [1] 12.7% | outcome [2] | Potency [3] | Potency [4] | activity, negative = inhibition ([5]; parasite line A) -2.61% | activity, negative = inhibition ([5]; parasite line B) -4.8% | Potency [6] | Potency [7] | Potency [8] | Potency [9] | Potency [10] | Potency [11] | Potency [12] | Potency [13] | Potency [14] | Potency [15] | Potency [16] | Potency [17] | Potency [18] | Potency [19] | Potency [20]
17.7%: max response [1, 22]

OCC1O[C@H](OC2C(CO)O[C@@](O)(CO)C2O)C(O)C(O)C1O (some centres undefined)
24%: max response [1, 22]
14.3%: max response [1, 21]
inactive: activity change, negative = inhibition [1] 5.94% | outcome [2] | Potency [3] | Potency [4] | activity, negative = inhibition ([5]; parasite line A) 9.31% | activity, negative = inhibition ([5]; parasite line B) 4.3% | Potency [6] | Potency [7] | Potency [8] | Potency [9] | Potency [10] | Potency [11] | Potency [12] | Potency [13] | Potency [14] | Potency [15] | Potency [16] | Potency [17] | Potency [18] | Potency [19] | Potency [20]

CC(=O)N[C@@H]1C(O)OC(CO)C(O)C1O (some centres undefined)
inactive: activity change, negative = inhibition [1] 4.62% | outcome [2] | Potency [3] | Potency [4] | activity, negative = inhibition ([5]; parasite line A) 3.66% | activity, negative = inhibition ([5]; parasite line B) 14.7% | Potency [6] | Potency [7] | Potency [8] | Potency [9] | Potency [10] | Potency [11] | Potency [12] | Potency [13] | Potency [14] | Potency [15] | Potency [16] | Potency [17] | Potency [18] | Potency [20]
11.6%: max response [1, 22]
4.28%: max response [1, 21]

— PubChem BioAssay (NCATS)
